Results taken from the supplement of paper PMC10849652.
Targets with a hit are over-represented here; the source holds about 7,900 in all. About 0.6% of all pairs of compound and target were hits. Values without a mark were called inactive.

Experiments:
Assay in all cases: log2 fold change, soluble protein after heating vs DMSO (PISA); higher = thermal stabilisation; K562 cells, 10 uM, 30 min; active = over 0.2 and 3.5 SD of the protein, either way, in both replicates (recomputed)
erlotinib = compound: C#Cc1cccc(Nc2ncnc3cc(OCCOC)c(OCCOC)cc23)c1 [erlotinib]
In short: (§1)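 Quantification of soluble protein used TMTpro 16plex LC-MS/MS, with channel sums equalised. Samples were the supernatant after 21,000xg for 90 min of pooled aliquots from K562 cells (2×10^6 cells/mL) treated with 10 μM compound for 30 min, heated for 3 min over 48°C-58°C, and extracted in PBS with 0.5% NP-40 at 4°C. Values, from duplicates, describe thermal stability against control samples on a log2 fold-change scale.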

[1] = compound: C/C(=N\NC(=O)C1=CC(=CC=C1)S(=O)(=O)N2CCOCC2)/C3=C(C=CC(=C3)Cl)O
In short: as §1

[2] = compound: C1=CC(=C(C=C1Cl)C2=NC3=NC=CN=C3C(=N2)NC4=CC=NC=C4)F
In short: as §1

[3] = compound: C1=CC(=CC=C1C2=NC3=C(N2)C=C(C=C3)C(=O)N)OC4=CC=C(C=C4)Cl
In short: as §1

[4] = compound: C1=CC2=C(C=CC(=C2)/C=C\3/C(=O)NC(=NCC4=CC=CS4)S3)N=C1
In short: as §1

[5] = compound: C1=CC2=NC=CN=C2C=C1/C=C/3\C(=O)NC(=O)S3
In short: as §1

[6] = compound: C1=CC=C(C=C1)C2=NC(=C(N2)C3=CC=NC=C3)C4=CC(=C(C=C4)Cl)O
In short: as §1

[7] = compound: C1=CC=C2C(=C1)C3=NNC4=CC=CC(=C43)C2=O
In short: as §1

[8] = compound: C1CCN(C1)C(=O)NC2=CC=CC(=C2)NC3=NC=C(C(=N3)NCCC4=CN=CN4)Br
In short: as §1

[9] = compound: C1CN(CCC1(CC2=CC=C(C=C2)Cl)N)C3=NC=NC4=C3C=CN4
In short: as §1

IRAK-1-4 Inhibitor I = compound: C1COCCN1CCN2C3=CC=CC=C3N=C2NC(=O)C4=CC(=CC=C4)[N+](=O)[O-] [IRAK-1-4 Inhibitor I]
In short: as §1

ibrutinib = compound: C=CC(=O)N1CCC[C@@H](n2nc(-c3ccc(Oc4ccccc4)cc3)c3c(N)ncnc32)C1 [ibrutinib]
In short: as §1

[10] = compound: CC(=O)c1cnc2ccc(-c3cc(Cl)c(O)c(Cl)c3)nc2c1N[C@H]1CC[C@H](CN(C)C)CC1
In short: as §1

ralimetinib = compound: CC(C)(C)Cn1c(N)nc2ccc(-c3[nH]c(C(C)(C)C)nc3-c3ccc(F)cc3)nc21 [ralimetinib]
In short: as §1

[11] = compound: CC(C)(O)CC(=O)NCCn1ccc2ncnc(Nc3ccc(Oc4cccc(C(F)(F)F)c4)c(Cl)c3)c21
In short: as §1

[12] = compound: CC(C)C1=C2N=C(C=C(N2N=C1)NCC3=CC=CC=C3)NCCCCCCN
In short: as §1

[13] = compound: CC(C)C[C@@H](C=O)NC(=O)[C@H](CC(C)C)NC(=O)[C@H](CC(C)C)NC(=O)OCc1ccccc1
In short: as §1

pinometostat = compound: CC(C)N(C[C@H]1O[C@@H](n2cnc3c(N)ncnc32)[C@H](O)[C@@H]1O)[C@H]1C[C@@H](CCc2nc3cc(C(C)(C)C)ccc3[nH]2)C1 [pinometostat]
In short: as §1

[14] = compound: CC1=C(C(CC(=O)N1)C2=CC=C(C=C2)C(F)(F)F)C(=O)NC3=C(C=C4C(=C3)C=NN4)F
In short: as §1

[15] = compound: CC1=C(C2=C(C=C1)C(=O)C3=CC=CC=C3N2CCCN)C
In short: as §1

UniProt Q9NYF8, sequence (Q9NYF8 whole entry, looked up): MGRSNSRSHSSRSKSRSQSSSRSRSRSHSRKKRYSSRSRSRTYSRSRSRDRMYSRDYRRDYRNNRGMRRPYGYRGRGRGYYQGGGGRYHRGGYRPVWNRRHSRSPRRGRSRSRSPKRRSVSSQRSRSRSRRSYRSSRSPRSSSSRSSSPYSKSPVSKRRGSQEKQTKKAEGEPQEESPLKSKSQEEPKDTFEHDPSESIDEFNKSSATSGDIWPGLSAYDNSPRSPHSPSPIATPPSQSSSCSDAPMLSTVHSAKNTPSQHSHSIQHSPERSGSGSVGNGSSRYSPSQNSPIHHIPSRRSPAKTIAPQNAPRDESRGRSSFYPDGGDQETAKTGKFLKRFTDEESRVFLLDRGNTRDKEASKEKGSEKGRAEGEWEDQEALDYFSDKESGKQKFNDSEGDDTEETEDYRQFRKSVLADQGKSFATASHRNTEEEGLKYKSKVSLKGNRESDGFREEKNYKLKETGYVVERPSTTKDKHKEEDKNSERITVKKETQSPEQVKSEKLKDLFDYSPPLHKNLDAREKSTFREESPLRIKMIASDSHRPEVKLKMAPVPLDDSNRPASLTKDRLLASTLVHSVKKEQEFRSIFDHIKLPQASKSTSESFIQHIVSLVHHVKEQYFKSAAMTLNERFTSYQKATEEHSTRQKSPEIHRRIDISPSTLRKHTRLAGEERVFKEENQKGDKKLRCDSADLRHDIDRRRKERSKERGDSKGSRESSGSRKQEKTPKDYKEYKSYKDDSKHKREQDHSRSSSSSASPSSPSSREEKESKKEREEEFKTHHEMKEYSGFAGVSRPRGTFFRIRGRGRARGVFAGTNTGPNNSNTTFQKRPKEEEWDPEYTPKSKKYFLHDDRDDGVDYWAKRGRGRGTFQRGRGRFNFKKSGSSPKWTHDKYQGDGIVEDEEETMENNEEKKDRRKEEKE
UniProt Q9Y487, sequence (Q9Y487 whole entry, looked up): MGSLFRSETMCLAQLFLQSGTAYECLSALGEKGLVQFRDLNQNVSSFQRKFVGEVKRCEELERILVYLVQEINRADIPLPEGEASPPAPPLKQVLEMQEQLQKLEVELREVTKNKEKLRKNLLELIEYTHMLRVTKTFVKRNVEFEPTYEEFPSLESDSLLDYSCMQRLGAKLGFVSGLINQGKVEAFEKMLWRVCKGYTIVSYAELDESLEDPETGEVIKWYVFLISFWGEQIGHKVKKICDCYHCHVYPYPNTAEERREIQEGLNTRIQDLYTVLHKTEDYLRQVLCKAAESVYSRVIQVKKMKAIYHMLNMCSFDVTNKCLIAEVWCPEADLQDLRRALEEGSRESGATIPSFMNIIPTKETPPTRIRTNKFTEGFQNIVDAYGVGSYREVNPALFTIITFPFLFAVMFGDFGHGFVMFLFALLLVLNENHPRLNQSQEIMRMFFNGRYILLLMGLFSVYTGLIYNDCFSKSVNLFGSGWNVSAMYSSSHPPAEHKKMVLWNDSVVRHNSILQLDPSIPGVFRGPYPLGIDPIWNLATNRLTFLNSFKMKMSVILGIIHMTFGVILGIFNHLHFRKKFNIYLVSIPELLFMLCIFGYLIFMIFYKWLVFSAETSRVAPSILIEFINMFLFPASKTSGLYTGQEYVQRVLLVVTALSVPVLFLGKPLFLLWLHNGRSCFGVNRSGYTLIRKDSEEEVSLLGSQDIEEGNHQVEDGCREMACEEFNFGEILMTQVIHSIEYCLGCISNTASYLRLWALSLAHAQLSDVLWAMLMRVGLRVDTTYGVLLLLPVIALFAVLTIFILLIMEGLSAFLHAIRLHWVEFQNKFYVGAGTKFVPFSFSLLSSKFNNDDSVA
UniProt Q7L1Q6, sequence (Q7L1Q6 whole entry, looked up): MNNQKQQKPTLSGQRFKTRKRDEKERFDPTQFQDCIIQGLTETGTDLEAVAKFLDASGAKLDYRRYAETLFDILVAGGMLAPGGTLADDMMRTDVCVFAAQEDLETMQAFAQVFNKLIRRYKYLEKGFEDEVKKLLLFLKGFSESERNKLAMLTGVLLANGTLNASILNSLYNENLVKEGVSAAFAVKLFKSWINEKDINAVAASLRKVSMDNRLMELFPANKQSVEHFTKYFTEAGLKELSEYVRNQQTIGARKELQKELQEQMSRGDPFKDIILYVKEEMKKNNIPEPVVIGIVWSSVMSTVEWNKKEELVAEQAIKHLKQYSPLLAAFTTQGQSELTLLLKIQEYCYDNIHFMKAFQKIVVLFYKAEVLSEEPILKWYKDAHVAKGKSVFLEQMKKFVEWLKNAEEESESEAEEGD
UniProt P78363, sequence (P78363 whole entry, looked up): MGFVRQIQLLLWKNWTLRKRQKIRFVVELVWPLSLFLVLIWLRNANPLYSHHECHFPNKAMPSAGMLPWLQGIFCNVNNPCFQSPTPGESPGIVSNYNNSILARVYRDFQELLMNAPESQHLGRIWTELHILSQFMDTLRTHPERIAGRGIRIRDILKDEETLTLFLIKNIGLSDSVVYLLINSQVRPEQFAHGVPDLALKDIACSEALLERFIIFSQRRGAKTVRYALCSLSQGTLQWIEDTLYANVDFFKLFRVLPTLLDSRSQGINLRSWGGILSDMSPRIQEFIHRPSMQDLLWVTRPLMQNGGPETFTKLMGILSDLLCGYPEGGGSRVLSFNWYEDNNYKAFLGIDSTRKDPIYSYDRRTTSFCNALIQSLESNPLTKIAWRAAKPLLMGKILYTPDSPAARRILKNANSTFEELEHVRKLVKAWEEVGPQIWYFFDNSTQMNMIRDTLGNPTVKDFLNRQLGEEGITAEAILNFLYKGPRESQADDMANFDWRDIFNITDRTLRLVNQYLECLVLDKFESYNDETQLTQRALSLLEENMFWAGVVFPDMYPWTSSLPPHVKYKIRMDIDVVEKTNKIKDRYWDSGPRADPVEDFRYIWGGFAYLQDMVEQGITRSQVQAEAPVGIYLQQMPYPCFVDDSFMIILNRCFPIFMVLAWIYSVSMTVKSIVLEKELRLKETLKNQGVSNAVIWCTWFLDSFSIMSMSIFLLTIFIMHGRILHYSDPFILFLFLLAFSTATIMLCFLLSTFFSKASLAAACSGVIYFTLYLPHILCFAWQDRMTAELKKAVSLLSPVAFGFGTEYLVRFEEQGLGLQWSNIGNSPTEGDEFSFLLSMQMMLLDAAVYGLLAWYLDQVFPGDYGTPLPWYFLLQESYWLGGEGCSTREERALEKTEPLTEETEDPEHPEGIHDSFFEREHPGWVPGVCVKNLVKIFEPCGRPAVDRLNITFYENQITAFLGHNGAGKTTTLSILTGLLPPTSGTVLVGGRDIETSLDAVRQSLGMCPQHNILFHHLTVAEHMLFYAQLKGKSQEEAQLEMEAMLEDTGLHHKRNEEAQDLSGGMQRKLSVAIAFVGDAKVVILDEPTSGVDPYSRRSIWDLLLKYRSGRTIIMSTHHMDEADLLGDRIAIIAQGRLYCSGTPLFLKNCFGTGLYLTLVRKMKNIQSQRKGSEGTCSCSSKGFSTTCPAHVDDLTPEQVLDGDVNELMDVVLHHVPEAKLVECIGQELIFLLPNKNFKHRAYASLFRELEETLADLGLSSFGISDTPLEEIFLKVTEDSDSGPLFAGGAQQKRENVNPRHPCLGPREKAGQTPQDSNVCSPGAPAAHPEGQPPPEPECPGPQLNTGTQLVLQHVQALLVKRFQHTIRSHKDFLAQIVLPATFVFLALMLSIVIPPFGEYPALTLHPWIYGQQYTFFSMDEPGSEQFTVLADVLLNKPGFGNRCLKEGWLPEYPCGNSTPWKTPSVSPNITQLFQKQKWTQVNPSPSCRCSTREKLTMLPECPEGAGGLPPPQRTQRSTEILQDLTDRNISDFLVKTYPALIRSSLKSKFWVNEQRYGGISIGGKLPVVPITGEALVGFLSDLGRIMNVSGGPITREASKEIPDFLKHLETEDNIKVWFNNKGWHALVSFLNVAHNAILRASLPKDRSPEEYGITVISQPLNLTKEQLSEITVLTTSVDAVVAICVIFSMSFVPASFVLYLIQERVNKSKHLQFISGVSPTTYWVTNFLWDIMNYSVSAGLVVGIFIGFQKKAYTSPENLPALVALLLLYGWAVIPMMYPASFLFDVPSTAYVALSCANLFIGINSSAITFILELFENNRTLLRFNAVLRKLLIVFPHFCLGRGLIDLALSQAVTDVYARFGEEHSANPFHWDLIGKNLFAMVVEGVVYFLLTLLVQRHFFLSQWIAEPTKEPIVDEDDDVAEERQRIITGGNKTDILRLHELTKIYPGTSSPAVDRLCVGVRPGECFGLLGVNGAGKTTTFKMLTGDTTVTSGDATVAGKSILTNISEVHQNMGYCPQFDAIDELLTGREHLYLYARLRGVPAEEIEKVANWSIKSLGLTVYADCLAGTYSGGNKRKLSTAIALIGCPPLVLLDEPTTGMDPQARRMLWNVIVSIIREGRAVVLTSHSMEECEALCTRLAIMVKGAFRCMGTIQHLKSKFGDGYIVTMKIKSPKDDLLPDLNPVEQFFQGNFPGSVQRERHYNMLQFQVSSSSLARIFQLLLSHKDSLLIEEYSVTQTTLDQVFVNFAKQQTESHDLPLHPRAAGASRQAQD
UniProt Q99943, sequence (Q99943 whole entry, looked up): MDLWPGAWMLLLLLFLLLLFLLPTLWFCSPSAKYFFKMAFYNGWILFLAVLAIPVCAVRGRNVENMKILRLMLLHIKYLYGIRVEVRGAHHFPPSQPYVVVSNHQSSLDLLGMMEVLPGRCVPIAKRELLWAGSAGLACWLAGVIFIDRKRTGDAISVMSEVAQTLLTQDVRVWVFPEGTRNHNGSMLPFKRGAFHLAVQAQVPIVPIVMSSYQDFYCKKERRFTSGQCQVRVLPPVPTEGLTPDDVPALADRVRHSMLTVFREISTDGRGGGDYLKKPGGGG
UniProt P53680, sequence (P53680 whole entry, looked up): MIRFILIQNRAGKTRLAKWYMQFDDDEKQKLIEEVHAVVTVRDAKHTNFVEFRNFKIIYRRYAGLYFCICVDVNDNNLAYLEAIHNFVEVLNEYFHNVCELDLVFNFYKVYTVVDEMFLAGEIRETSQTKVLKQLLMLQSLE

Target | log2 fold change (erlotinib) | log2 fold change [1] | log2 fold change [2] | log2 fold change [3] | log2 fold change [4] | log2 fold change [5] | log2 fold change [6] | log2 fold change [7] | log2 fold change [8] | log2 fold change [9] | log2 fold change (IRAK-1-4 Inhibitor I) | log2 fold change (ibrutinib) | log2 fold change [10] | log2 fold change (ralimetinib) | log2 fold change [11] | log2 fold change [12] | log2 fold change [13] | log2 fold change (pinometostat) | log2 fold change [14] | log2 fold change [15]
AKR1C2 (UniProt P52895) | 0.07 | 0.014 | -0.101 | -0.092 | 0.001 | 0.085 | 0.292 | -0.038 | 0.044 | -0.028 | -0.218 | 0.006 | -0.043 | -0.015 | 0.099 | -0.16 | -0.043 | 0.049 | 0.008 | -0.063
BRAP (UniProt Q7Z569) | 0.114 | 0.09 | 0.022 | 0.012 | 0.001 | 0.032 | 0.172 | -0.023 | -0.07 | -0.059 | -0.032 | -0.066 | -0.018 | 0.16 | -0.016 | -0.11 | -0.093 | 0.033 | 0.026 | 0.263 (active)
BCLAF1 (UniProt Q9NYF8) | 0.036 | 0.075 | -0.046 | 0.082 | -0.304 | -0.018 | 0.143 | -0.063 | -0.089 | -0.15 | -0.265 | 0.016 | -0.503 (active) | 0.124 | 0.094 | -0.353 | -0.027 | -0.039 | 0.021 | -0.076
AFG1L (UniProt Q8WV93) | 0.053 | 0 | 0.076 | -0.083 | 0.065 | 0.041 | -0.204 | -0.042 | 0.058 | -0.004 | 0.014 | -0.016 | -0.135 | -0.134 | -0.091 | -0.385 (active) | 0.146 | 0.023 | 0.057 | -0.056
AKR1C3 (UniProt P42330) | 0.063 | 0.067 | 0.117 | -0.095 | 0.02 | 0.067 | 0.796 (active) | -0.022 | 0.031 | 0.044 | 0.072 | -0.108 | 0.015 | 0.085 | 0.265 | 0.025 | -0.149 | -0.069 | -0.064 | -0.049
BID isoform 2 (UniProt P55957) | 0.026 | 0.006 | 0.014 | 0.052 | -0.04 | 0.012 | -0.03 | 0.028 | -0.05 | 0.034 | 0.052 | 0.008 | -0.039 | -0.038 | -0.053 | 0.105 | 0.012 | -0.018 | -0.047 | 0.074
ACAD9 (UniProt Q9H845) | -0.002 | 0.025 | 0.054 | 0.015 | 0.035 | 0.032 | 0.026 | -0.002 | -0.002 | 0.029 | 0.01 | 0.005 | -0.041 | -0.034 | 0.007 | 0.002 | -0.036 | -0.028 | -0.012 | 0.028
AP2S1 (UniProt P53680) | -0.1 | 0.148 | -0.056 | -0.018 | 0.052 | 0.013 | -0.011 | -0.27 (active) | -0.354 (active) | -0.003 | -0.054 | -0.01 | -0.117 | -0.017 | -0.003 | 0.028 | -0.07 | 0.038 | -0.009 | 0.091
ANAPC2 (UniProt Q9UJX6) | -0.028 | 0.064 | -0.002 | 0.018 | 0.002 | 0.144 | -0.029 | 0.022 | -0.033 | -0.022 | 0.018 | -0.045 | 0.005 | 0.011 | -0.025 | -0.083 | 0.055 | 0.078 | -0.044 | -0.051
ABCA4 (UniProt P78363) | 0.191 | -0.367 | 0.107 | -0.151 | 0.062 | -0.073 | 0.042 | 0.044 | 0.033 | 0.145 | 0.128 | 0.078 | -0.014 | 0.215 | -0.047 | 0.127 | 0.481 | -0.06 | -0.05 | 0.082
AMFR (UniProt Q9UKV5) | 0.116 | 0 | -0.022 | -0.062 | -0.046 | 0.058 | 0.026 | -0.062 | 0.002 | -0.009 | -0.083 | -0.039 | 0.07 | 0.117 | -0.034 | -0.375 (active) | 0.12 | 0.077 | -0.011 | 0.019
ATP6V0A2 (UniProt Q9Y487) | -0.009 | 0 | -0.045 | 0.031 | -0.025 | 0.031 | 0.024 | 0.041 | -0.016 | 0.002 | -0.006 | -0.026 | -0.017 | 0.057 | -0.01 | -0.297 (active) | 0.049 | 0.054 | 0.008 | 0.003
AGPAT1 (UniProt Q99943) | 0.04 | -0.004 | 0.008 | -0.014 | 0.013 | 0.029 | -0.015 | -0.001 | 0.001 | 0.048 | 0 | -0.083 | -0.051 | 0.012 | -0.109 | 0.06 | -0.005 | 0.02 | -0.006 | -0.017
ATAD3A isoform 2 (UniProt Q9NVI7) | -0.036 | 0.02 | -0.045 | 0.006 | -0.038 | -0.013 | -0.04 | 0.017 | 0.037 | -0.101 | -0.005 | 0.08 | -0.075 | 0.009 | -0.023 | -0.468 (active) | 0.075 | 0.082 | 0 | 0.096
BZW1 isoform 3 (UniProt Q7L1Q6) | 0.049 | 0.176 | -0.001 | -0.088 | 0.054 | 0.019 | 0.042 | 0.039 | -0.059 | -0.101 | -0.118 | -0.123 | 0.005 | 0.049 | -0.296 | -0.422 (active) | 0.007 | 0.123 | 0.006 | 0.068
AAR2 (UniProt Q9Y312) | 0.075 | 0.089 | -0.113 | 0.057 | 0.103 | 0.049 | -0.003 | -0.137 | -0.008 | 0.043 | 0.039 | 0.02 | 0.021 | -0.002 | -0.062 | -0.012 | 0.104 | 0.024 | -0.074 | -0.035
